Measurements reported in the supplement of paper PMC10037445.
Values joined by “and” are separate entries in the source; they are usually repeats but may differ in a detail not shown here. Equal values may be shown once. Whole data set: some 2,900 compounds, median “NF-kB SEAP reporter activity, fold change vs agonist alone” near 0.99, cut for the highest 2% near 2.6. The entries come from a sample that favours the highest values as a whole.

Assays:
RAW-Dual [1] = test: NF-kB SEAP reporter activity, fold change vs agonist alone; higher = enhanced NF-kB activity; settings: library stock concentration (final ~1000-fold dilution): 10 mM, cytotoxicity flag (confluency mask): not cytotoxic
In short: (§1)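 Reporter activity is given as fold change relative to agonist-alone wells. To measure it, 50 nL of library stock was pin-tooled onto RAW-Dual macrophages (50,000 cells/well, DMEM, 384-well plates), a PRR agonist followed 1 h later, and cells stayed at 37 °C, 5% CO2. Twenty hours on, supernatant was assayed for IRF (QuantiLuc luminescence) and NF-κB (QuantiBlue, 620 nm absorbance), and wells under 70% of agonist-control IncuCyte confluency in both mask sets were marked cytotoxic.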

RAW-Dual [2] = test: NF-kB SEAP reporter activity, fold change vs agonist alone; cytotoxicity flag (confluency mask): not cytotoxic; higher = enhanced NF-kB activity
In short: as §1

[3] = agonist: ODN 1826 (TLR9) 0.5 ug/mL
[4] = agonist: Pam2CSK4 (TLR2/6) 0.1 ug/mL
[5] = agonist: Pam3CSK4 (TLR2/1) 0.1 ug/mL

**Q.** Which results are given for `CCN(CC)Cc1ccc(C(=O)N(CCc2ccccc2OC)C2CCNC2)cc1` (stereo unspecified)?
**A.** NF-kB SEAP reporter activity (RAW-Dual [1]; agonist: Imiquimod (TLR7) […]): 0.518; NF-kB SEAP reporter activity (RAW-Dual [1]; agonist: MPLA (TLR4) […]): 1.28

**Q.** How did the “NF-kB SEAP reporter activity” value (RAW-Dual [2]; agonist: LPS (TLR4) 0.1 ug/mL) turn out when `C=C1CCC2C(C)(COC(=O)CCC(=O)O)C(OC(=O)CCC(=O)O)CCC2(C)C1/C=C/C1=CCOC1=O` (stereo unspecified) (library stock concentration (final ~1000-fold dilution): 10 mM) was run?
**A.** 0.94

**Q.** And the “NF-kB SEAP reporter activity” value (RAW-Dual [2]; [3])?
**A.** 0.908

**Q.** What about the “NF-kB SEAP reporter activity” value (RAW-Dual [2]; [4]) of the same compound?
**A.** 0.924

**Q.** What about the “NF-kB SEAP reporter activity” value (RAW-Dual [2]; [5]) of the same compound?
**A.** 1.06

**Q.** What does the source list for `C=C1CCC2C(C)(COC(=O)CCC(=O)O)C(OC(=O)CCC(=O)O)CCC2(C)C1/C=C/C1=CCOC1=O` (stereo unspecified)?
**A.** NF-kB SEAP reporter activity (RAW-Dual [1]; agonist: Imiquimod (TLR7) […]): 0.926; NF-kB SEAP reporter activity (RAW-Dual [1]; agonist: MPLA (TLR4) […]): 0.985

**Q.** Which “NF-kB SEAP reporter activity” value (RAW-Dual [2]; agonist: LPS (TLR4) 0.1 ug/mL) does the source give for `N#Cc1ccc2ncnc(NCCc3ccccc3)c2c1` (library stock concentration (final ~1000-fold dilution): 10 mM) here?
**A.** 2.76

**Q.** And the “NF-kB SEAP reporter activity” value (RAW-Dual [2]; [3])?
**A.** 1.15

**Q.** What about the “NF-kB SEAP reporter activity” value (RAW-Dual [2]; [4]) of the same compound?
**A.** 1.51

**Q.** What about the “NF-kB SEAP reporter activity” value (RAW-Dual [2]; [5]) of the same compound?
**A.** 1.76

**Q.** For `Nc1ccc2ncnc(NCCc3ccc(Oc4ccccc4)cc3)c2c1`, which “NF-kB SEAP reporter activity” value (RAW-Dual [1]; agonist: Imiquimod (TLR7) […]) is on record?
**A.** 1.46

**Q.** Which “NF-kB SEAP reporter activity” value (RAW-Dual [1]; agonist: Imiquimod (TLR7) […]) does the source give for `N#Cc1ccc2ncnc(NCCc3ccccc3)c2c1` here?
**A.** 0.984

**Q.** What about the “NF-kB SEAP reporter activity” value (RAW-Dual [1]; agonist: MPLA (TLR4) […]) of the same compound?
**A.** 1.59

**Q.** For `Cc1ccc(CNc2ncnc3ccc(-c4ccc(CO)o4)cc23)o1` (library stock concentration (final ~1000-fold dilution): 10 mM), which “NF-kB SEAP reporter activity” value (RAW-Dual [2]; agonist: LPS (TLR4) 0.1 ug/mL) is on record?
**A.** 1.16

**Q.** And the “NF-kB SEAP reporter activity” value (RAW-Dual [2]; [3])?
**A.** 1.35

**Q.** And the “NF-kB SEAP reporter activity” value (RAW-Dual [2]; [4])?
**A.** 1.21

**Q.** And the “NF-kB SEAP reporter activity” value (RAW-Dual [2]; [5])?
**A.** 1.4

**Q.** What does the source list for `Nc1ccc2ncnc(NCCc3ccc(Oc4ccccc4)cc3)c2c1` (library stock concentration (final ~1000-fold dilution): 10 mM)?
**A.** NF-kB SEAP reporter activity (RAW-Dual [2]; agonist: LPS (TLR4) 0.1 ug/mL): 1.57 and 1.15; NF-kB SEAP reporter activity (RAW-Dual [2]; [4]): 0.752 and 0.456; NF-kB SEAP reporter activity (RAW-Dual [2]; [5]): 1.02 and 0.73

**Q.** What does the source list for `Cc1ccc(CNc2ncnc3ccc(-c4ccc(CO)o4)cc23)o1`?
**A.** NF-kB SEAP reporter activity (RAW-Dual [1]; agonist: Imiquimod (TLR7) […]): 1.07; NF-kB SEAP reporter activity (RAW-Dual [1]; agonist: MPLA (TLR4) […]): 1.24

**Q.** Which “NF-kB SEAP reporter activity” value (RAW-Dual [1]; agonist: Imiquimod (TLR7) […]) does the source give for `O=C(Nc1ccc(Cl)cc1)c1cc2ccccc2cc1OP(=O)(O)O` here?
**A.** 0.877

**Q.** What about the “NF-kB SEAP reporter activity” value (RAW-Dual [1]; agonist: MPLA (TLR4) […]) of the same compound?
**A.** 1.04

**Q.** For `O=C(Nc1ccc(Cl)cc1)c1cc2ccccc2cc1OP(=O)(O)O` (library stock concentration (final ~1000-fold dilution): 10 mM), which “NF-kB SEAP reporter activity” value (RAW-Dual [2]; agonist: LPS (TLR4) 0.1 ug/mL) is on record?
**A.** 1.08

**Q.** And the “NF-kB SEAP reporter activity” value (RAW-Dual [2]; [3])?
**A.** 0.965

**Q.** What about the “NF-kB SEAP reporter activity” value (RAW-Dual [2]; [4]) of the same compound?
**A.** 0.931

**Q.** And the “NF-kB SEAP reporter activity” value (RAW-Dual [2]; [5])?
**A.** 0.763

**Q.** `N=C(N)NCCCC1NC(=O)C(CCCCN)NC(=O)C(Cc2ccccc2)NC(=O)C(CC(=O)O)NC(=O)CNC1=O.O=C(O)C(F)(F)F` (stereo unspecified) (library stock concentration (final ~1000-fold dilution): 10 mM) was tested. Which “NF-kB SEAP reporter activity” value (RAW-Dual [2]; agonist: LPS (TLR4) 0.1 ug/mL) did it give?
**A.** 1.07

**Q.** And the “NF-kB SEAP reporter activity” value (RAW-Dual [2]; [3])?
**A.** 0.955

**Q.** And the “NF-kB SEAP reporter activity” value (RAW-Dual [2]; [4])?
**A.** 1.13

**Q.** What about the “NF-kB SEAP reporter activity” value (RAW-Dual [2]; [5]) of the same compound?
**A.** 0.988

**Q.** `N=C(N)NCCCC1NC(=O)C(CCCCN)NC(=O)C(Cc2ccccc2)NC(=O)C(CC(=O)O)NC(=O)CNC1=O.O=C(O)C(F)(F)F` (stereo unspecified) was tested. Which “NF-kB SEAP reporter activity” value (RAW-Dual [1]; agonist: Imiquimod (TLR7) […]) did it give?
**A.** 0.934

**Q.** And the “NF-kB SEAP reporter activity” value (RAW-Dual [1]; agonist: MPLA (TLR4) […])?
**A.** 1.07
